Hits are enriched below; roughly 2.4% of the tested compounds scored in any of these assays.
POLB inh: qHTS Assay for Inhibitors of DNA Polymerase Beta; Potency, µM (doses to about 114 µM), inactives show top-dose activity change, negative = inhibition, actives largely listed as inhibitors; P06746; Pol beta primer extension/strand displacement, fluorescence kinetic; 340,000 tested, 1.3% active; further: on the % scale 0 is the no-effect control and ±100 the full control effect
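Pol beta (10 nM) and compounds were preincubated 15 min at room temperature, then 50 nM substrate (final) started primer extension/strand displacement. Reads were taken at 0 and 10 min; concentration-response data were fitted to a four-parameter Hill equation.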
FEN1 inh: qHTS Assay for the Inhibitors of Human Flap endonuclease 1 (FEN1); Recombinant FEN1 flap cleavage, fluorescence, 15 min; Potency, µM (titrated, usually from 114 µM), for the others: top-dose activity change, negative = inhibition, actives largely listed as inhibitors; 390,000 tested, 0.35% active; further: on the % scale 0 is the no-effect control and ±100 the full control effect; nearly all actives have a fitted effect of over 65% in size
Target sequence (P39748 whole entry, looked up): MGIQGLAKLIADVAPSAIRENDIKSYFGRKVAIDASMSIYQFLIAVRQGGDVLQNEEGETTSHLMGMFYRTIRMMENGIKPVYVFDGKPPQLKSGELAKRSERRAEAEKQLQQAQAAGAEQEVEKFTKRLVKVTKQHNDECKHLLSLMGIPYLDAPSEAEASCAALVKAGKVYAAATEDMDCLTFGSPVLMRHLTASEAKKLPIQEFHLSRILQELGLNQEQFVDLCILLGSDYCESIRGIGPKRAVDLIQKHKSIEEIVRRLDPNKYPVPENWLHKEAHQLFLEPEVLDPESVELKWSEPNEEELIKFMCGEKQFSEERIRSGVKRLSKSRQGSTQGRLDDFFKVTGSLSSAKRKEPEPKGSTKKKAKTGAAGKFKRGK
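Recombinant FEN1 (10 nM) was preincubated with pin-transferred compounds for 15 min at room temperature, then flap DNA substrate (50 nM final) was added. Plates were read at 0 and 15 min, and normalized concentration–response data were fitted to a four-parameter Hill equation.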
POLI inh: qHTS for Inhibitors of Polymerase Iota; Pol iota fluorescent replication assay, 10 min; Potency, µM (top dose mostly 115 µM), without a hit: at the top dose activity, negative = inhibition, hits mostly inhibitors; 390,000 tested, 1% active
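Fluorescent replication assay read twice, at 0 min and 10 min after adding 50 nM (final) substrate. Enzyme (10 nM) and compounds were first incubated 15 min at room temperature; enzyme-free buffer wells were negative controls.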
POLH inh: qHTS for Inhibitors of Polymerase Eta. DNA polymerase eta (Homo sapiens), Q9Y253. recombinant Pol eta, fluorescent DNA replication assay. Potency, µM (doses to about 114 µM), for the others: top-dose activity change, negative = inhibition, most hits filed as inhibitors. 390,000 tested, 1.2% active; further: on the % scale 0 is the no-effect control and ±100 the full control effect
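Fluorescent replication assay: 50 nM final substrate added after a 15 min room-temperature compound preincubation with 10 nM enzyme. Signal taken at 0 min and again at 10 min.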
Pol kappa inh: qHTS for Inhibitors of Polymerase Kappa; purified Pol kappa, fluorescent DNA synthesis assay, 10 min; Potency, µM (series often up to 107 µM), for the others: at the top dose activity, negative = inhibition, usual class: inhibitors; 400,000 tested, 0.53% active; further: on the % scale 0 is the no-effect control and ±100 the full control effect
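Inhibition of 10 nM Pol kappa is measured by a fluorescent read-out at 0 and 10 min following addition of 50 nM substrate (final), with a 15-min room-temperature compound preincubation.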
WRN inhibitor: qHTS for Inhibitors of WRN Helicase; 360,000 tested, 0.46% active; WRN helicase unwinding, fluorescent forked duplex, kinetic; Potency, µM (top dose mostly 114 µM), without a hit: top-dose activity change, negative = inhibition, usual class: inhibitors; Bifunctional 3'-5' exonuclease/ATP-dependent helicase WRN (Homo sapiens), Q14191; AID 651768, 2012; further: on the % scale 0 is the no-effect control and ±100 the full control effect; nearly all actives have a fitted effect of over 55% in size
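Screening of the MLSMR collection measured strand separation of a quenched forked DNA duplex (100 nM) by 20 nM WRN with 2 mM ATP, all final. Compounds were preincubated with enzyme 15 min at room temperature.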
* marks the source's active call; other numbers are inactive results; ? = inconclusive; nt = not tested or not shown; ! = not confirmed by another sample; [ ] = another dose, or the depositor's remark. The call rests on the fitted dose curve; in most records, active means well fitted curve in the direction sought with a large enough effect; inconclusive means small, poorly fitted or top-dose-only effect, or another doubt; inactive means no such curve, though single readings can be large; an effect the other way counts as inactive or inconclusive. Potency means the concentration at half of the fitted maximal effect.

SMILES	POLB inh	FEN1 inh	POLI inh	POLH inh	Pol kappa inh	WRN inhibitor
CCCN1CCC(=O)N(CCC#N)CC1	nt	22%	13%	nt	-4%	nt
COc1ccc2c(c1)c1c(c(=O)n(Cc3ccccc3)c(=O)n1CC(=O)Nc1ccccc1OC)n2C	-2%	0%	25%	-11%	-6%	nt
Cc1ccc(OCC(=O)Nc2ccccc2C(=O)OCc2cc(=O)n3ccsc3n2)cc1	2.8µM*	-2%	-18%	?	-14%[60.1 µM]	nt
O=C(c1cccc2ccccc12)N1CCCCC1	38%	6%	7%	-8%	2%	12%
CCN(CC)S(=O)(=O)c1ccc(C(=O)NCc2ccc3c(c2)cc(C)n3C)cc1	0%	?	?	-20%	-30%	50µM*
O=C(NC[C@H]1CCCO1)c1cccc2c1C(=O)c1ccc(-c3ccc(F)cc3OCc3ccccc3)cc1S2(=O)=O	nt	2%	-24%	-8%	-27%	-10%
Cn1c(=O)c(-c2cc(F)cc(F)c2)nc2cnc(N3CCNCC3)nc21	nt	nt	nt	nt	-5%[60.1 µM]	nt
c1ccc2c(CCc3c[nH]c4ccccc34)ccnc2c1	nt	-19%	27%	nt	-22%	nt
O=C(C[n+]1ccccc1)c1cccc([N+](=O)[O-])c1	nt	14%	23%	nt	2%	nt
O=C(O)C1C(c2ccccc2)C(C(=O)OCc2ccco2)C1c1ccccc1 (configuration not stated)	?	-15%	?	79µM*	-26%	-27%
CCOC(=O)Cc1cc(=O)n2[nH]c(-c3ccccc3)c(-c3ccccc3)c2n1	14µM*	0%	?	79µM*	79µM*	?
CN(C1=C(NC(=O)c2ccccc2)C(=O)c2ccccc2C1=O)C1CCS(=O)(=O)C1 (configuration not stated)	?	2%	7.9µM*	79µM*	6%[60.1 µM]	-1%
CCCN1CCN(CCCNC(=O)c2ccc3c(c2)sc2nc(-c4ccc(OCC)cc4)cn23)CC1	?	-16%	79µM*	-24%	-12%	nt
COc1ccc(C(=O)COC(=O)/C=C/c2ccco2)cc1F	nt	17%	35µM*	?	?	-5%
CSc1ccc(CCNC(=O)C(C)n2nc(C)c3sc4ccccc4c3c2=O)cc1 (configuration not stated)	13%	?	-10%	nt	-21%	nt
COC(=O)c1c(NC(=O)c2ccccc2)sc(C(N)=O)c1C	14%	1%	89µM*	-16%	-6%	-5%[11.6 µM]
CCOC(=O)c1nc2sc(C)c(C)c2c(=O)[nH]1	32%	-14%	68%	-11%	12%	2%
COCCn1c(CNC(=O)c2cc([N+](=O)[O-])ccc2Cl)nc2cccnc21	-7%	-2%	12%	-18%	-3%[60.1 µM]	nt
COc1ccc(/C=C/C(=O)c2ccc([N+](=O)[O-])o2)cc1OC	nt	?	8.9µM*	?	5%	-22%
Cc1ccc(Cl)cc1N1CCN(C(=O)c2cnc(N3CCOCC3)c3ccccc23)CC1	-3%	-5%	4%	-19%	-12%[60.1 µM]	nt
COc1ccc(NC(=O)c2ccc3c(SCC(=O)O)c4c(nc3c2)CCCC4)c(OC)c1	40µM*!	?	79µM*	-18%	?	-9%[11.6 µM]
O=C1C=C(c2ccccc2)OC2(CCCC2)O1	-3%	0%	12%	9%	-11%	0%
CCCN1CCc2nc(N3CCN(c4ncccn4)CC3)ncc2C1	12%	-5%	16%	-17%	4%[60.1 µM]	nt
CCOC(=O)NC(=O)CSc1nc2ccccc2[nH]1	50µM*	-3%	27%	-9%	5%	10%
CN(C)/[N+]([O-])=N/Oc1cc(F)c([N+](=O)[O-])cc1[N+](=O)[O-]	nt	?	?	nt	-19%	nt
SMILES	POLB inh	FEN1 inh	POLI inh	POLH inh	Pol kappa inh	WRN inhibitor
CN(C)c1ccc(C=C2C(=O)OC(C)(C)OC2=O)cc1	-4%	10%	50%	-2%	0%	-11%
COc1cccc(NC(=O)C2CC(=O)N(c3ccc(Br)cc3)C2)c1 (configuration not stated)	?	3%	22%	?	-7%	nt
COc1ccc(OC)c(NC(=O)c2c(NCc3ccc(C)o3)sc3c2CCCCC3)c1	-5%	?	28µM*	-21%	0%[60.1 µM]	nt
COc1ccc(CNC(=O)Cc2c(C)c3c(cc(C)c4c(C)coc43)oc2=O)cc1	13%	5%	19%	-7%	8%	nt
CCN(CC)c1cc(C)c2cc(NC(=O)/C=C/c3ccccc3OC(C)C)ccc2n1	-2%	-8%	10%	-23%	-8%	nt
Cc1noc(C)c1C(=O)N1CCC2(CC1)CN(c1cccc(-c3ccccc3)c1)C2	nt	nt	nt	nt	-11%[60.1 µM]	nt
O=C1C=C(c2ccccc2)OC(c2ccccc2)O1 (configuration not stated)	11µM*	2%	116%	-24%	-20%	-1%
CC(=O)C1=C(O)C(=O)N(c2ccccn2)C1c1ccccc1[N+](=O)[O-] (configuration not stated)	2%	3%	11%	-3%	8%	71µM*
Cc1cccc(C(=O)Nc2ccc(OCc3cc(=O)n4ccc(C)cc4n3)cc2)c1	8%	19%	-4%	-9%	-14%[60.1 µM]	nt
COC/C=C/C1=CC2=CC(=O)C(C)(OC(=O)c3ccco3)C(=O)C2=CO1 (configuration not stated)	28µM*	nt	nt	nt	nt	nt
COc1ccc(Nc2nc3cc(Cl)c(Cl)cc3n3cnnc23)cc1Cl	-2%	-8%	16%	-4%	0%	nt
COc1ccccc1N1CCN(C(=O)/C=C/c2ccco2)CC1	-1%	12%	-16%	?	-24%	-20%[57.1 µM]
O=C(Nc1ccccc1F)c1cnn2c1NC(=C1CC1)C=C2C(F)F	nt	-12%	?	nt	-83%	nt
COc1ccc(N(CC(=O)Nc2ccc(C)cc2)S(=O)(=O)c2c(C)noc2C)cc1	12%	0%	8%	-19%	2%	3%
CN1C(C(=O)c2ccccc2)=C(OC(=O)c2ccc(Br)cc2)c2ccccc2S1(=O)=O	1%	9%	-13%	-14%	0%	nt
